According to paper PMC7862700, “An all-to-all approach to the identification of sequence-specific readers for epigenetic DNA modifications on cytosine”:

Experiments:
Assay in all cases: DAPPL (digital affinity profiling via proximity ligation, sequencing); 10 mM Tris-HCl pH 7.5, 50 mM NaCl, 1 mM DTT, 4% glycerol, room temperature, 30 min; GST-TFs on glutathione beads, 16-mer random dsDNA library, 0.1% formaldehyde crosslink after washing; high values mean tight binding
FLI1 = molecular target: T1, FLI1 (Homo sapiens, UniProt Q01543 1-452); conditions: protein: recombinant; tags: N-terminal GST; dsDNA, one strand shown
T1 sequence: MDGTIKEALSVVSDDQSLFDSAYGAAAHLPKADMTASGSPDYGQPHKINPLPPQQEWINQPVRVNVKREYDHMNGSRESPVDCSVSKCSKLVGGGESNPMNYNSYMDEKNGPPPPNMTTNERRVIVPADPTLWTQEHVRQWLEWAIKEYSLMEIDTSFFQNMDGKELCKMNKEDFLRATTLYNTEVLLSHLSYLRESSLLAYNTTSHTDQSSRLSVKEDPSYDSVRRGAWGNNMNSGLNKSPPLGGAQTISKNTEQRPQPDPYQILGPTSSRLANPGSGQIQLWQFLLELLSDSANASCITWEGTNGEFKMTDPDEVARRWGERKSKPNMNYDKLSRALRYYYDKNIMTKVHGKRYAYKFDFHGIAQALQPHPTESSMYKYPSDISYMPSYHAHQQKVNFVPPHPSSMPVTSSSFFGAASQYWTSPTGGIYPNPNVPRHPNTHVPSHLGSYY
Procedure, shortened: (§1)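 A tag-only sample was pooled with DNA-barcoded human transcription factors that had been expressed in yeast as GST fusions and captured on glutathione beads. The pools were incubated for 30 min at room temperature with 200 nmole of a random double-stranded 16-mer DNA library in Tris/NaCl/DTT/glycerol buffer, then washed, crosslinked with 0.1% formaldehyde, proximity-ligated (BsaI/T4 ligase, 1 h, 37 °C), PCR-amplified and sequenced on an Illumina NextSeq500. Binding signal is each hexamer's read frequency for a factor divided by its frequency for the tag-only sample.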

ELK1 = molecular target: T2, ELK1 (Homo sapiens, UniProt P19419 1-428); conditions: protein: recombinant; tags: N-terminal GST; dsDNA, one strand shown
T2 sequence: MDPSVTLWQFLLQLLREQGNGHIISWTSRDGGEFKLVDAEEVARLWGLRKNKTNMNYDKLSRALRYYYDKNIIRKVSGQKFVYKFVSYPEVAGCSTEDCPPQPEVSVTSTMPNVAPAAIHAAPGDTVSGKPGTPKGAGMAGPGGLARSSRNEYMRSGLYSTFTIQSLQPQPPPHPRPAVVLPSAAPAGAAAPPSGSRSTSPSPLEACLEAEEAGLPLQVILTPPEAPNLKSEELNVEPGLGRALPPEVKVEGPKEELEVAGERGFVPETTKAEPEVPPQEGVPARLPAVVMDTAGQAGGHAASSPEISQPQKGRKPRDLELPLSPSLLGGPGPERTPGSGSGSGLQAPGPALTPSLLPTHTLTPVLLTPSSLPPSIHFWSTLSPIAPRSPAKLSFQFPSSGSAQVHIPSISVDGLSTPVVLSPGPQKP
Procedure, shortened: as §1

GABPA = molecular target: T3, GABPA (Homo sapiens, UniProt Q06546 1-454); conditions: protein: recombinant; tags: N-terminal GST; dsDNA, one strand shown
T3 sequence: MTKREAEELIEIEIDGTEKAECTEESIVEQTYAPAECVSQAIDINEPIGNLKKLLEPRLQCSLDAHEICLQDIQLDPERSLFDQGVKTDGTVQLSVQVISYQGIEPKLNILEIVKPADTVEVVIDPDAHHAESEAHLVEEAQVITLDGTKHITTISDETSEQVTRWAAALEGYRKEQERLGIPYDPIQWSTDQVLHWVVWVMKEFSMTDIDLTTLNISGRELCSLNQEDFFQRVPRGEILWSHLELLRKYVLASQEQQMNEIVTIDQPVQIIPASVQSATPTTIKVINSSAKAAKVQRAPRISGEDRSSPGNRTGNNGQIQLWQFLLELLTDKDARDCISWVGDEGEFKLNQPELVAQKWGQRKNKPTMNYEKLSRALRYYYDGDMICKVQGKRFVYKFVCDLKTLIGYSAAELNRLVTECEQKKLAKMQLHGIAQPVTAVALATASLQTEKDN
Procedure, shortened: as §1

ERG = molecular target: T4, ERG (Homo sapiens, UniProt P11308 1-479); conditions: protein: recombinant; tags: N-terminal GST; dsDNA, one strand shown
T4 sequence: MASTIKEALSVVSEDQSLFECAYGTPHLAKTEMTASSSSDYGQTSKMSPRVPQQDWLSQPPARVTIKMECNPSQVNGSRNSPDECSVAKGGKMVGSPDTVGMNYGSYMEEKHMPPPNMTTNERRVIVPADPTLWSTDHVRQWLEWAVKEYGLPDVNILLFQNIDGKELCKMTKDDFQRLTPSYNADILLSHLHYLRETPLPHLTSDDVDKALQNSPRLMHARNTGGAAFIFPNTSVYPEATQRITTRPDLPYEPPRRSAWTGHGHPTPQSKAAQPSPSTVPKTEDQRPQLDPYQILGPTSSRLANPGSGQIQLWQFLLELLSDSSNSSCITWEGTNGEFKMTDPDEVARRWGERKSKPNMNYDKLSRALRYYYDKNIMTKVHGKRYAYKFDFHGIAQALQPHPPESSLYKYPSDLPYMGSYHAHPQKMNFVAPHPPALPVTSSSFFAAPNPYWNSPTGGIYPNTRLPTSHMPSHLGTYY
Procedure, shortened: as §1

ELF1 = ELF1 (Homo sapiens, UniProt P32519 1-619); conditions: protein: recombinant; tags: N-terminal GST; dsDNA, one strand shown
Procedure, shortened: as §1

EHF = molecular target: T5, EHF (Homo sapiens, UniProt Q9NZC4 1-300); conditions: protein: recombinant; tags: N-terminal GST; dsDNA, one strand shown
T5 sequence: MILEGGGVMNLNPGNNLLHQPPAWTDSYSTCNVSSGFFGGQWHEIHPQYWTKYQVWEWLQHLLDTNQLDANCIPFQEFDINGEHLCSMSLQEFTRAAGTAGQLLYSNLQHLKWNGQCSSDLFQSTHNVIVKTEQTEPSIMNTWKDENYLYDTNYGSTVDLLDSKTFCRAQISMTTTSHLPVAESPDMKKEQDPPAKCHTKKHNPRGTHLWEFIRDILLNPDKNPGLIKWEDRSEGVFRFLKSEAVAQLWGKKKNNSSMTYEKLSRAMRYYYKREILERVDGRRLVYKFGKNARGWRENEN
Procedure, shortened: as §1

SPI1 = SPI1 (Homo sapiens, UniProt P17947 1-270); conditions: protein: recombinant; tags: N-terminal GST; dsDNA, one strand shown
Procedure, shortened: as §1

SPIB = SPIB (Homo sapiens, UniProt Q01892 1-262); conditions: protein: recombinant; tags: N-terminal GST; dsDNA, one strand shown
Procedure, shortened: as §1

ELK3 = molecular target: T6, ELK3 (Homo sapiens, UniProt P41970 1-407); conditions: protein: recombinant; tags: N-terminal GST; dsDNA, one strand shown
T6 sequence: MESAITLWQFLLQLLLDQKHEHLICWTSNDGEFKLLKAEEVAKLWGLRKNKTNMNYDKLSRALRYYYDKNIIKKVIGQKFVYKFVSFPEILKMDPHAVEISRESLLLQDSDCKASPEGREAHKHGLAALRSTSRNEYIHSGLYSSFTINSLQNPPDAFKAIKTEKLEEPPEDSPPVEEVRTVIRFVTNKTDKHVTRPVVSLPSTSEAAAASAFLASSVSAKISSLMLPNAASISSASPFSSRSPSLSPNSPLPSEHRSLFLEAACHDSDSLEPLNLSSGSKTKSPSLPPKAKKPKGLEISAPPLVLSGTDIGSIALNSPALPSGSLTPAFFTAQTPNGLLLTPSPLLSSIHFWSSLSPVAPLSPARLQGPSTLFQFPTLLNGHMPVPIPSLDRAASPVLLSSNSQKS
Procedure, shortened: as §1

FEV = molecular target: T7, FEV (Homo sapiens, UniProt Q99581 1-238); conditions: protein: recombinant; tags: N-terminal GST; dsDNA, one strand shown
T7 sequence: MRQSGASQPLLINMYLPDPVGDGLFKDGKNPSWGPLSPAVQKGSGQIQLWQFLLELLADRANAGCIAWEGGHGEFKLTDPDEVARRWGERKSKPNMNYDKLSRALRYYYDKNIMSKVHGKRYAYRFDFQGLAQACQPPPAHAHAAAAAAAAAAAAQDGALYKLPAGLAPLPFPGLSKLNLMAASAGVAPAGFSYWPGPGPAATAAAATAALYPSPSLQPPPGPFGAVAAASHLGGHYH
Procedure, shortened: as §1

ETV5 = ETV5 (Homo sapiens, UniProt P41161 1-510); conditions: protein: recombinant; tags: N-terminal GST; dsDNA, one strand shown
Procedure, shortened: as §1

HSF1 = HSF1 (Homo sapiens, UniProt Q00613 1-529); conditions: protein: recombinant; tags: N-terminal GST; chain copies: 3; dsDNA, one strand shown
Procedure, shortened: as §1

SPIC = molecular target: T8, SPIC (Homo sapiens, UniProt Q8N5J4 1-248); conditions: protein: recombinant; tags: N-terminal GST; dsDNA, one strand shown
T8 sequence: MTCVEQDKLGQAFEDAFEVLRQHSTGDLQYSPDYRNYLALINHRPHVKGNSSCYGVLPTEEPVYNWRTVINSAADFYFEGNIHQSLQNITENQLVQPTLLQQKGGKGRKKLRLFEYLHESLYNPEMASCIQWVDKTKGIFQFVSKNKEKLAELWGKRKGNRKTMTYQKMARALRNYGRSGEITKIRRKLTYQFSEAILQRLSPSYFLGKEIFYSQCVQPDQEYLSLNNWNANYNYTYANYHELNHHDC
Procedure, shortened: as §1

ELF4 = ELF4 (Homo sapiens, UniProt Q99607 1-663); conditions: protein: recombinant; tags: N-terminal GST; dsDNA, one strand shown
Procedure, shortened: as §1

ELK4 = molecular target: T9, ELK4 (Homo sapiens, UniProt P28324-2 1-405); conditions: protein: recombinant; tags: N-terminal GST; dsDNA, one strand shown
T9 sequence: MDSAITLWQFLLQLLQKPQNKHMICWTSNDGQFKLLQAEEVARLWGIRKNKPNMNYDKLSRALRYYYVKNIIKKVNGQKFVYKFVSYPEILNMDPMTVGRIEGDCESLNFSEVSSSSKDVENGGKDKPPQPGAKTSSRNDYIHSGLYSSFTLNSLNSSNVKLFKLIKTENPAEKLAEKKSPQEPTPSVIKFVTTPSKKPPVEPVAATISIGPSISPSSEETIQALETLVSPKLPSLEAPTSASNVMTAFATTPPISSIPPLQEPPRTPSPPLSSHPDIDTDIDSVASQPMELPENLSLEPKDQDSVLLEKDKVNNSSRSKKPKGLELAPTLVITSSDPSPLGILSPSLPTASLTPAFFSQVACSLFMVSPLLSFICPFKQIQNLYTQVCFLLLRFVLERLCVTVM
Procedure, shortened: as §1

ETV2 = molecular target: T10, ETV2 (Homo sapiens, UniProt O00321 1-342); conditions: protein: recombinant; tags: N-terminal GST; dsDNA, one strand shown
T10 sequence: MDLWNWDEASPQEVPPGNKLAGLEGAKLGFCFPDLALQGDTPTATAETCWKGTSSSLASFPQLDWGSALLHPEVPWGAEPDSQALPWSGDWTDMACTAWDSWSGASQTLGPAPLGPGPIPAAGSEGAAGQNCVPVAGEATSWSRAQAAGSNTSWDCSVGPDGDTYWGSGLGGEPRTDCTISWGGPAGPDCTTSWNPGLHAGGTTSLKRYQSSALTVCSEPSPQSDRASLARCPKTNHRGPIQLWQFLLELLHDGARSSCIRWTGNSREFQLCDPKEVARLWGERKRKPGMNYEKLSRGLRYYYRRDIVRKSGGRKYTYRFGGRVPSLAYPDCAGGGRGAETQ
Procedure, shortened: as §1

ELF3 = molecular target: T11, ELF3 (Homo sapiens, UniProt P78545 1-371); conditions: protein: recombinant; tags: N-terminal GST; dsDNA, one strand shown
T11 sequence: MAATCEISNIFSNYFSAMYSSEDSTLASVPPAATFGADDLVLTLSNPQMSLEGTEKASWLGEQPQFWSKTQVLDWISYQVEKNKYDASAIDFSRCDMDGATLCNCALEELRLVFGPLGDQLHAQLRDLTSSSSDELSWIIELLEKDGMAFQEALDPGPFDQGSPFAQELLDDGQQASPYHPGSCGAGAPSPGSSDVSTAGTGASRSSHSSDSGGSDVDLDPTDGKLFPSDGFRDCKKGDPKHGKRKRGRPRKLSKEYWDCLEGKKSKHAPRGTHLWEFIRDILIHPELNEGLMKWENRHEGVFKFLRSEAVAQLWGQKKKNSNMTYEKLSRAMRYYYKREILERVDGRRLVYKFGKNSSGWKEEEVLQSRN
Procedure, shortened: as §1

CRX = CRX (Homo sapiens, UniProt O43186 1-299); conditions: protein: recombinant; tags: N-terminal GST; dsDNA, one strand shown
Procedure, shortened: as §1

ETV1 = ETV1 (Homo sapiens, UniProt P50549 1-477); conditions: protein: recombinant; tags: N-terminal GST; dsDNA, one strand shown
Procedure, shortened: as §1

Chain of ELF1 (P32519 whole entry): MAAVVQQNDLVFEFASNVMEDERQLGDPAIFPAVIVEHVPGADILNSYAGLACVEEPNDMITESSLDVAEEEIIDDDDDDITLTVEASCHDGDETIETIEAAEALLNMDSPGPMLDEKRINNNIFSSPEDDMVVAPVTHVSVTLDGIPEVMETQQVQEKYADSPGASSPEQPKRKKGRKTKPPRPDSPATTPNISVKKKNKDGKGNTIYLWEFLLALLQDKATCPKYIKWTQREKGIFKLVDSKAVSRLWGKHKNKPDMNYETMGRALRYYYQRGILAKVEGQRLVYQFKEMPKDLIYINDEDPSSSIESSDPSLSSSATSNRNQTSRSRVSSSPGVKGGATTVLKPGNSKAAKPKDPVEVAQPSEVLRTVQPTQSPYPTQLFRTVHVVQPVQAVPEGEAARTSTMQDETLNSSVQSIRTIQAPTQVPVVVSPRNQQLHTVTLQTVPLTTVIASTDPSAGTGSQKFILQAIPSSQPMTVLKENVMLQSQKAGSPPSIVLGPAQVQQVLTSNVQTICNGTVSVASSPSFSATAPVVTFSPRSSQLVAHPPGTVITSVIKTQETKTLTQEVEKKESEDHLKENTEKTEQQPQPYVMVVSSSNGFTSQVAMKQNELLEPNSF
Chain of ELF4 (Q99607 whole entry): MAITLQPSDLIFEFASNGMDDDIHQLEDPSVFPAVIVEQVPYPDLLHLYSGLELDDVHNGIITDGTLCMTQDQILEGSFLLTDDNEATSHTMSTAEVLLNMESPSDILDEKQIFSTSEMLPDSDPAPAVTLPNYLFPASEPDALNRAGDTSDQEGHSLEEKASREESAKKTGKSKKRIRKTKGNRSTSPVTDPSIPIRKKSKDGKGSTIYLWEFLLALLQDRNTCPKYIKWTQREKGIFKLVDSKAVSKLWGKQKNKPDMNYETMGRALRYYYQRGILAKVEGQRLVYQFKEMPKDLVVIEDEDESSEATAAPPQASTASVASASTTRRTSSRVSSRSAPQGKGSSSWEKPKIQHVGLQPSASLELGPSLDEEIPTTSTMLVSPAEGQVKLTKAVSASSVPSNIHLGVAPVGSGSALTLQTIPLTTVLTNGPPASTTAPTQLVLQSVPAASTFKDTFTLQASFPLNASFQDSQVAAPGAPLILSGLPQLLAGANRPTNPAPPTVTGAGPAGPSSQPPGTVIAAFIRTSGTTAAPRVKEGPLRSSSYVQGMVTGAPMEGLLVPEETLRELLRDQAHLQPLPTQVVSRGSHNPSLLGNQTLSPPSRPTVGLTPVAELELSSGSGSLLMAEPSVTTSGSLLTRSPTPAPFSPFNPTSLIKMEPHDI
Chain of ETV1 (P50549 whole entry): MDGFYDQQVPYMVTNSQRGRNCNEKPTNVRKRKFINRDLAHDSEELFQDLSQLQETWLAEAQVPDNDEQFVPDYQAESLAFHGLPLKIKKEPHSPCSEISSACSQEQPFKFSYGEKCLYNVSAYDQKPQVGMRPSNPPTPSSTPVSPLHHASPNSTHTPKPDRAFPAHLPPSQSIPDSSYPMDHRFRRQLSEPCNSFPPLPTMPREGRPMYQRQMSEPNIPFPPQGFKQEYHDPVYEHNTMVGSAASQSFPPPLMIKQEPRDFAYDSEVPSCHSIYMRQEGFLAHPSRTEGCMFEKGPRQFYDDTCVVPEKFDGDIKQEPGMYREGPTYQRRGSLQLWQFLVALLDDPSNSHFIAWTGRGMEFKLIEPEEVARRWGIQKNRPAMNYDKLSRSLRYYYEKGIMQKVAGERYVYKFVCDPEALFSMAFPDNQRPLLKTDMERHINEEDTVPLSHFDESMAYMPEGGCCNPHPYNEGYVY
Chain of HSF1 (Q00613 whole entry): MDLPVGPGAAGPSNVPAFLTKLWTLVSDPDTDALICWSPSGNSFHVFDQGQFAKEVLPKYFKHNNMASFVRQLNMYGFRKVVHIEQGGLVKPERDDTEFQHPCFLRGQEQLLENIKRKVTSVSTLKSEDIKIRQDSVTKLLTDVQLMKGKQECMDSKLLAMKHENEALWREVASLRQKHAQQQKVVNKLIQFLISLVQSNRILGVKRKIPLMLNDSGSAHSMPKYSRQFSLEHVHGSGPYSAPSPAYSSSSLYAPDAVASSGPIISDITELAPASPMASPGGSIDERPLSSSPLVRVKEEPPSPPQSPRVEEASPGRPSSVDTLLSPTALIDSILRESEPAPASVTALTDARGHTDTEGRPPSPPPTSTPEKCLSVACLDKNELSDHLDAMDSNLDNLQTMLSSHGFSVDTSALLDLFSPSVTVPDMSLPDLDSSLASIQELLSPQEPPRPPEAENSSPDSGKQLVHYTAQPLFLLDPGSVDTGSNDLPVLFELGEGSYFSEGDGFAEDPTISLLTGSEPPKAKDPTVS
Chain of SPIB (Q01892 whole entry): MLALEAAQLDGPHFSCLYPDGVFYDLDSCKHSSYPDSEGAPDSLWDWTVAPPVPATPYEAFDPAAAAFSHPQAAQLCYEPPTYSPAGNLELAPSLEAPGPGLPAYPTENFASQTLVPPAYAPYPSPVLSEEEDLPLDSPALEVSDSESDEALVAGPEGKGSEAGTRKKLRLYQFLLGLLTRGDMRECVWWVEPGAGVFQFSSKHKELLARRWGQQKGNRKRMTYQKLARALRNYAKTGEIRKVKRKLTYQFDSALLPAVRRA
Chain of ETV5 (P41161 whole entry): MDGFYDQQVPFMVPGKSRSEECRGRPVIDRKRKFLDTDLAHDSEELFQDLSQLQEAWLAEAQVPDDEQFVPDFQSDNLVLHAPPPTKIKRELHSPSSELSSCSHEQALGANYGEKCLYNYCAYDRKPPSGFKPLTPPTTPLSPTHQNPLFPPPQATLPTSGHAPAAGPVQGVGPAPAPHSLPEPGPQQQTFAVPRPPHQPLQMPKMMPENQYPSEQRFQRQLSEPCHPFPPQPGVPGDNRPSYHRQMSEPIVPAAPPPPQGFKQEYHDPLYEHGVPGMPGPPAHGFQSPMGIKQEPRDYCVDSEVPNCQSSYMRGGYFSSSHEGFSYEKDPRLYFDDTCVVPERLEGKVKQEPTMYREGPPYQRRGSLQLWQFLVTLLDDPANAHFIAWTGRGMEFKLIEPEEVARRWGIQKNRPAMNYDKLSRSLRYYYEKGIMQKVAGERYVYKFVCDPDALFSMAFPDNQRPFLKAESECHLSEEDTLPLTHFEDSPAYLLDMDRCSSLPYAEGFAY
Chain of CRX (O43186 whole entry): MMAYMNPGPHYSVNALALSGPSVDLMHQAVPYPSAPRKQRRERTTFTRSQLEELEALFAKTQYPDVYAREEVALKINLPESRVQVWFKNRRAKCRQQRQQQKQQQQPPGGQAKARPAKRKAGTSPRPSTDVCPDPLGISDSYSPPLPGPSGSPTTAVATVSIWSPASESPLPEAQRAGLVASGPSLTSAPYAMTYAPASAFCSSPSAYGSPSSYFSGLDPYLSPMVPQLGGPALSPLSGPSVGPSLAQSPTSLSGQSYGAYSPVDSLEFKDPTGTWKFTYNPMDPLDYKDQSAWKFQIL

TCTTAT
binding signal (FLI1): 1.41 fold enrichment (6-mer frequency, TF over GST control)
binding signal (ELK1): 1.33 fold enrichment (6-mer frequency, TF over GST control)
binding signal (GABPA): 1.25 fold enrichment (6-mer frequency, TF over GST control)
binding signal (ERG): 1.27 fold enrichment (6-mer frequency, TF over GST control)
binding signal (ELF1): 1.28 fold enrichment (6-mer frequency, TF over GST control)
binding signal (EHF): 1.16 fold enrichment (6-mer frequency, TF over GST control)
binding signal (SPI1): 1.28 fold enrichment (6-mer frequency, TF over GST control)
binding signal (SPIB): 1.22 fold enrichment (6-mer frequency, TF over GST control)
binding signal (ELK3): 1.31 fold enrichment (6-mer frequency, TF over GST control)
binding signal (FEV): 1.27 fold enrichment (6-mer frequency, TF over GST control)
binding signal (ETV5): 1.26 fold enrichment (6-mer frequency, TF over GST control)
binding signal (HSF1): 1.57 fold enrichment (6-mer frequency, TF over GST control)
binding signal (SPIC): 1.3 fold enrichment (6-mer frequency, TF over GST control)
binding signal (ELF4): 1.21 fold enrichment (6-mer frequency, TF over GST control)
binding signal (ELK4): 1.3 fold enrichment (6-mer frequency, TF over GST control)
binding signal (ETV2): 1.22 fold enrichment (6-mer frequency, TF over GST control)
binding signal (ELF3): 1.36 fold enrichment (6-mer frequency, TF over GST control)
binding signal (CRX): 2.21 fold enrichment (6-mer frequency, TF over GST control)
binding signal (ETV1): 1.32 fold enrichment (6-mer frequency, TF over GST control)
